Screens (PubChem)
Gal4-VP16 FLuc: Gal4-VP16 reporter inhibition counter-screen; 310,000 compounds, 3.5% hits; AID 2546; Drosophila S2 Gal4-VP16 UAS-luciferase, luminescence, 20 h; Potency, µM (highest dose often 53.6 µM), inactives show top-dose activity, negative = inhibition, most hits filed as inhibitors;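 note: Gal4-VP16 expression switched on by copper sulfate through the metallothionein promoter; nearly all actives have a fitted effect of over 50% in size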
RORg inh: inhibitors of mouse ROR gamma transcriptional activity; P51450; Drosophila S2 Gal4-RORgamma UAS-luciferase reporter, 20 h; Potency, µM (doses to about 53.6 µM), inactives show at the top dose activity change, negative = inhibition, actives largely listed as inhibitors; 310,000 compounds, 5.4% hits; AID 2551; note: nearly all actives have a fitted effect of over 60% in size
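Using a luciferase readout, inhibitors were identified by reduced reporter activity in Drosophila cells coexpressing a copper-inducible Gal4–ROR gamma fusion and UAS-driven Photinus luciferase, incubated 20 hr after 700 uM copper sulfate.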
DT40 TDP1 no CPT: qHTS for Inhibitors of human tyrosyl-DNA phosphodiesterase 1 (TDP1): qHTS in cells in absence of CPT | Potency, µM (top dose mostly 46.2 µM), inactives show at the highest dose activity change, negative = growth inhibition, actives largely listed as inhibitors | DT40 Tdp1-/- hTDP1 cells, no CPT, ATP luminescence, 48 h | 420,000 compounds, 15% hits; note: nearly all actives have a fitted effect of over 55% in size
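Compound effects on proliferation are scored in DT40 Tdp1-/-;hTDP1 cells in the absence of CPT. ATP levels (CellTiter-Glo luminescence) are recorded after a ≥48 hr, 37 °C incubation.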
ALOX12 inh: ALOX12 (human) lipoxygenase inhibition. P18054. purified 12hLO, xylenol orange hydroperoxide absorbance. Potency, µM (top dose mostly 108 µM), without a hit: at the highest dose activity change, negative = inhibition, most hits filed as inhibitors. 580,000 compounds, 1.1% hits. AID 1671190
Target sequence (P18054 whole entry, looked up): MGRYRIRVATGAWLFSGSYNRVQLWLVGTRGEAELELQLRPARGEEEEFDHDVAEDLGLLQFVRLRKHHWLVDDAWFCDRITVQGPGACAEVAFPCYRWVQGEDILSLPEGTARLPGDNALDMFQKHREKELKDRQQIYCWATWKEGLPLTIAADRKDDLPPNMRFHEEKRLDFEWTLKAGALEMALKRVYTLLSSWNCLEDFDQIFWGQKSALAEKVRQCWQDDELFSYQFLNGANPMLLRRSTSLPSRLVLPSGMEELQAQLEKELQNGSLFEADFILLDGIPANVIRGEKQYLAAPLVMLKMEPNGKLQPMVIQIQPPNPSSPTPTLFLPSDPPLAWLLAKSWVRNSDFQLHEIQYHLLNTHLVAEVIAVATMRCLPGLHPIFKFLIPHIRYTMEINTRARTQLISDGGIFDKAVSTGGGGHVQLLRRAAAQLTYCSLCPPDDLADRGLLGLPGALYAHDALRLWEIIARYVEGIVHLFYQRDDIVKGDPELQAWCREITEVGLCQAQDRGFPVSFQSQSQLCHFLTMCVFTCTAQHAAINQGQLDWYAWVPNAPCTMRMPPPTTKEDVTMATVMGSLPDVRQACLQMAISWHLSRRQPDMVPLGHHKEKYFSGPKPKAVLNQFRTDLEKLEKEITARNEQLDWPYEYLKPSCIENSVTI
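Purified human 12hLO (150 nM final) in 25 mM Hepes, 0.01% Triton X-100, pH 7.0 was preincubated 15 min at room temperature with compound. Then 40 uM arachidonic acid was added, 30 min. Hydroperoxide was read by Fe-XO absorbance ratio 573/405 nm.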
DT40 TDP1 CPT: DT40-hTDP1 cell growth loss with CPT. 420,000 compounds, 12% hits. AID 686979. Potency, µM (doses to about 46.2 µM), without a hit: at the highest dose activity change, negative = growth inhibition, usual class: inhibitors. chicken DT40 Tdp1-/-;hTDP1 cells + 20 nM CPT, ATP luminescence, 48 h; note: nearly all actives have a fitted effect of over 55% in size
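Cell growth measured by CellTiter-Glo luminescence after a minimum 48 h, 37 C compound exposure with 20 nM CPT in Tdp1-knockout DT40 cells stably expressing hTDP1, seeded 400/well; qHTS titration format.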
ELG1 repair inh: inhibitors of ELG1-dependent DNA repair in HEK293T cells; 330,000 compounds, 2.3% hits; HEK293T ELG1-luciferase reporter, luminescence, 16 h; DNA damage induced by 5-fluorouridine; Potency, µM (highest dose often 46.1 µM), without a hit: at the highest dose activity change, negative = inhibition, hits mostly inhibitors; note: nearly all actives have a fitted effect of over 55% in size
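Reporter activity after DNA damage by 5-fluorouridine is monitored. Compound-treated cells incubate 16 hr at 37 °C, then ONE-Glo is added for 30 min before luminescence reading.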
Active calls of the source: *; [ ] = remark or other dose. Most compounds without a hit are left out; they make up all but 15% or so of the library. Calls come from the whole dose curve; as a rule, active = well fitted curve in the direction sought with a large enough effect; inconclusive = small, poorly fitted or top-dose-only effect, or another doubt; inactive = no such curve, though single readings can be large; an effect the other way counts as inactive or inconclusive. % is set by controls: 0 for no effect and ±100 for the full control effect; potency is the fitted concentration of half-maximal effect.

Results for O=C1C(I)=CC(=C(c2cc(I)c(O)c(I)c2)c2ccccc2C(=O)O)C=C1I ?
Gal4-VP16 FLuc: 4%; RORg inh: -8%; DT40 TDP1 no CPT: inconclusive; ALOX12 inh: 5.1µM*; DT40 TDP1 CPT: inconclusive

How did Cc1ccsc1C(=O)C1CCCN(Cc2cnc(N(C)C)s2)C1 (stereo unspecified) do in these assays?
Gal4-VP16 FLuc: 8%; RORg inh: inconclusive; ELG1 repair inh: -8%

Results for CC(C)(O)c1cn(C[C@H]2CC3CCN2C[C@@H]3C(=O)Nc2nccs2)nn1 (stereo partly specified) ?
ALOX12 inh: 5%[176 µM]

What do the screens show for `O=C1/C(=C/c2ccccc2)C[C@@]2(O)[C@H]3Cc4ccc(O)c5c4[C@@]2(CCN3CC2CC2)C1O5` (stereo partly specified)?
DT40 TDP1 no CPT: 2.6µM*; DT40 TDP1 CPT: 3.3µM*; ELG1 repair inh: 18µM*

How did COc1cc2c(cc1OCc1ccncc1)NC(=O)C21CCN(C(=O)c2cccnc2)CC1 do in these assays?
ALOX12 inh: 60%

How did Cc1ccc2c(c1)c(=O)c1c3n2CCN(CC2CO2)C3CC1 (stereo unspecified) do in these assays?
Gal4-VP16 FLuc: 28%; RORg inh: 28%; DT40 TDP1 no CPT: inconclusive; ALOX12 inh: -14%; DT40 TDP1 CPT: 18µM*; ELG1 repair inh: -3%

Results for O=C(NC[C@H]1C[C@@H]2CCN1C[C@@H]2CN1C[C@@H]2C[C@H](C1)c1cccc(=O)n1C2)c1ccccc1 ?
ALOX12 inh: 20%

Results for Cn1c(O)c(/C=C2\C=Nc3ccc(Br)cc32)c(=O)n(C)c1=O ?
Gal4-VP16 FLuc: 4%; RORg inh: -1%; DT40 TDP1 no CPT: -2%; ALOX12 inh: -16%; DT40 TDP1 CPT: -18%; ELG1 repair inh: 24%

Results for CCCCCn1c(=O)c(C(=O)Nc2ccccc2N)c(O)c2ccccc21 ?
Gal4-VP16 FLuc: inconclusive; RORg inh: 2%[1.91 µM]; DT40 TDP1 no CPT: 21µM*; ALOX12 inh: -2%; DT40 TDP1 CPT: inconclusive; ELG1 repair inh: -14%

How did CS(=O)(=O)N(C1CC1)C1CCOC2(CCNCC2)C1 (stereo unspecified) do in these assays?
ALOX12 inh: 5%

How did CCN(CC)C(=O)c1ccc(NC(=O)Nc2ccccc2F)cc1 do in these assays?
Gal4-VP16 FLuc: inconclusive; RORg inh: 11µM*; DT40 TDP1 no CPT: 9.2µM*; ALOX12 inh: 0%; DT40 TDP1 CPT: 4.6µM*; ELG1 repair inh: inconclusive

What do the screens show for `COC(=O)C1=C(c2c(C)noc2C)C[C@@H]2CC[C@H]1N2C(=O)N1CCOCC1`?
DT40 TDP1 no CPT: 3%; ALOX12 inh: 0%; DT40 TDP1 CPT: -10%; ELG1 repair inh: 23%

Results for COC(=O)C1=C(c2ccc(Cl)c(C(F)(F)F)c2)C[C@@H]2CC[C@H]1N2C(=O)N1CCOCC1 ?
DT40 TDP1 no CPT: 4.6µM*; ALOX12 inh: -5%; DT40 TDP1 CPT: 6.5µM*; ELG1 repair inh: -13%

Results for N#CCCn1cc(C(=O)Nc2ccc(F)cc2)c(-c2ccccc2)n1 ?
Gal4-VP16 FLuc: -9%; RORg inh: -1%; DT40 TDP1 no CPT: -12%; ALOX12 inh: -5%; DT40 TDP1 CPT: -8%; ELG1 repair inh: -9%

Results for COc1ccc(Nc2nc(N)nc(CSc3nc4ccccc4s3)n2)cc1 ?
DT40 TDP1 no CPT: 16µM*; ALOX12 inh: -17%; DT40 TDP1 CPT: 15µM*

What do the screens show for `CCc1ccc(CN2CCN(Cc3ccc(SC)cc3)CC2)cc1`?
Gal4-VP16 FLuc: -10%; RORg inh: -41%; DT40 TDP1 no CPT: 21µM*; ALOX12 inh: inconclusive; DT40 TDP1 CPT: inconclusive; ELG1 repair inh: 5.8µM*

Results for CCOc1c(Cl)cc(CNC(C)C(O)c2ccccc2)cc1OC (stereo unspecified) ?
Gal4-VP16 FLuc: -18%; RORg inh: 12%; DT40 TDP1 no CPT: -12%; ALOX12 inh: 7%; DT40 TDP1 CPT: -12%; ELG1 repair inh: -6%

How did CCCC(C)NC(=O)COC(=O)c1c(C)n(C2CC2)c2ccc(OC)cc12 (stereo unspecified) do in these assays?
ALOX12 inh: 7%

Results for COCCCn1c(N)c(C(=O)NCc2ccco2)c2nc3ccccc3nc21 ?
Gal4-VP16 FLuc: -8%; RORg inh: 17%; DT40 TDP1 no CPT: inconclusive; ALOX12 inh: inconclusive; DT40 TDP1 CPT: inconclusive; ELG1 repair inh: inconclusive

Results for O=C(c1cn(CCCCn2cc(C(=O)C(F)(F)F)c3ccccc32)c2ccccc12)C(F)(F)F ?
ALOX12 inh: -16%

Results for CCOC(=O)c1c(C)c(P(=S)(N2CCOCC2)N2CCOCC2)n(C)c1C ?
Gal4-VP16 FLuc: -4%; RORg inh: -1%; DT40 TDP1 no CPT: -2%; ALOX12 inh: 32%; DT40 TDP1 CPT: -4%; ELG1 repair inh: 16µM*

What do the screens show for `COc1ccc(CCNC(=O)c2c(N)n(CCN3CCOCC3)c3nc4ccccc4nc23)cc1`?
Gal4-VP16 FLuc: inconclusive; RORg inh: inconclusive; DT40 TDP1 no CPT: 18µM*; ALOX12 inh: 0%; DT40 TDP1 CPT: 21µM*; ELG1 repair inh: inconclusive

What do the screens show for `Cc1c(C(=O)Cn2c(C)nc3ccccc32)c2ccccc2n1C`?
ALOX12 inh: 1%

Results for CN(Cc1ccccc1)C[C@H]1CN2CC[C@H]1C[C@@H]2CNC(=S)Nc1ccc(N(C)C)cc1 ?
ALOX12 inh: -13%

What do the screens show for `COC(=O)NC(=C(Cl)Cl)P(=O)(c1ccccc1)c1ccccc1`?
Gal4-VP16 FLuc: -1%; RORg inh: 2%; DT40 TDP1 no CPT: -7%; ALOX12 inh: 156%; DT40 TDP1 CPT: -17%; ELG1 repair inh: 3%

What do the screens show for `COc1cc2c(cc1OCc1ccncc1)NC(=O)C21CCN(CC2CC2)CC1`?
ALOX12 inh: 27%[176 µM]

Results for COC(=O)C1=C(c2ccc3ccccc3c2)C[C@@H]2CC[C@H]1N2C ?
DT40 TDP1 no CPT: -29%; ALOX12 inh: 0%; DT40 TDP1 CPT: inconclusive; ELG1 repair inh: 12%

Results for COc1ccccc1-n1c(-c2ccccc2F)nc2ccccc2c1=O ?
DT40 TDP1 no CPT: inconclusive; ALOX12 inh: 214%; DT40 TDP1 CPT: inconclusive

How did O=C1OC(c2cc(I)c(O)c(I)c2)(c2cc(I)c(O)c(I)c2)c2ccccc21 do in these assays?
Gal4-VP16 FLuc: inconclusive; RORg inh: -17%; ALOX12 inh: 10µM*

How did CC(=O)O[C@@H]1[C@@H](O)C2OC3C=C(C)C(=O)[C@@H](O)[C@]3(CO)C1(C)C21CO1 (stereo partly specified) do in these assays?
Gal4-VP16 FLuc: 0.11µM*; RORg inh: 0.63µM*; ALOX12 inh: 7%

Results for CCOc1ccccc1NC(=O)NCc1ccc2c(c1)CCN2C(=O)c1ccccc1 ?
DT40 TDP1 no CPT: 16µM*; ALOX12 inh: -13%; DT40 TDP1 CPT: 23µM*

Results for CSc1ccc(CN2CCN(c3ccccc3C)CC2)cc1 ?
Gal4-VP16 FLuc: -1%; RORg inh: 26%[1.91 µM]; DT40 TDP1 no CPT: inconclusive; ALOX12 inh: inconclusive; DT40 TDP1 CPT: inconclusive; ELG1 repair inh: -12%

How did CCN1CCN(C(=O)Cc2cccn2-c2ccc(F)cc2)CC1 do in these assays?
ALOX12 inh: 7%

Results for CN1[C@@H](CCC(=O)NCc2cccnc2)CNC(=O)[C@H]2NCC[C@H]21 ?
ALOX12 inh: 34%[176 µM]
